Consider eleven compounds from ChEMBL document CHEMBL3988442, “University of Dundee, Small-Polar-MMV Screening Library” (2021).

Holding throughout (design): scale not given: direction of the effect not stated beside the values
Assay [1] has as its target Protein translocase subunit SecA (Escherichia coli (strain K12)) (UniProt P10408). Put plainly: Assay to Identify E. coli SecA ATPase Inhibitors. Format: functional. The following applies: 30 µM.
The target in assay [2] is T1, Ubiquitin-activating enzyme e1, putative (Leishmania donovani (strain BPK282A1)) (UniProt E9BSI1).
T1 sequence (whole entry): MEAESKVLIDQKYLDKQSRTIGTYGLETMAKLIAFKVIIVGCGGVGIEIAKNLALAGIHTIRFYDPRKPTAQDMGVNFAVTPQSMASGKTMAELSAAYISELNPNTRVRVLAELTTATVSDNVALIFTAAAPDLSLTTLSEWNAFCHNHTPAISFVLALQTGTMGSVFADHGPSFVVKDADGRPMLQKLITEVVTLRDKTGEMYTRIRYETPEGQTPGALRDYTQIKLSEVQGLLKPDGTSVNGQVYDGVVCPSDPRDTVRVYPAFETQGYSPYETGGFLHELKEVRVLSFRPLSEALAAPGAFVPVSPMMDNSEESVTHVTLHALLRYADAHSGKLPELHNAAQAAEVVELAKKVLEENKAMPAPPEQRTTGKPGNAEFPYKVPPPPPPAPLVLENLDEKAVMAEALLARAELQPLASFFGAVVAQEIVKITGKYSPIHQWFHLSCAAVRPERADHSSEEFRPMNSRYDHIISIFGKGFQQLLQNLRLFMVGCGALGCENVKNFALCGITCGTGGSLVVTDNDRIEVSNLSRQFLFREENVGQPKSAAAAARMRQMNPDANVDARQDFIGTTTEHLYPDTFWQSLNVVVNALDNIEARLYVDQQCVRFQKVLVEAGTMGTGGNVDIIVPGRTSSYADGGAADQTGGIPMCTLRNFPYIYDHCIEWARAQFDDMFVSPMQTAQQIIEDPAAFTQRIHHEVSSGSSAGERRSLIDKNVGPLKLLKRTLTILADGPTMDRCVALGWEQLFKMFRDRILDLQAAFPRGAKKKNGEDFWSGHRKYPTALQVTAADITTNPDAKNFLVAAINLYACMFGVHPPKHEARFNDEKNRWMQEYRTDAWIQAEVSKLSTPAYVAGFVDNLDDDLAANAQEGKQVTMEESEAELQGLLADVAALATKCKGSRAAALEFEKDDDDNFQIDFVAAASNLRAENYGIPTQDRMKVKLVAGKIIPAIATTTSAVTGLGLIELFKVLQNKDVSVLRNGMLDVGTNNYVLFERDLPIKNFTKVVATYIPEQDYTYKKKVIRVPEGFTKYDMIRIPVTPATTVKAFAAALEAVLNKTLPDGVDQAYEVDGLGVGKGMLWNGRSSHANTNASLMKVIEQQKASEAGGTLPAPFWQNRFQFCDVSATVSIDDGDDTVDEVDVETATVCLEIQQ
Put plainly: Leishmania donovani Ubiquitin Activating Enzyme (LdE1). The following applies: 30 µM. It counts as functional.

In assay [3] the target is AMP-activated protein kinase, AMPK (Homo sapiens) (UniProt P54646+O43741+P54619+Q9UGJ0+Q9Y478+Q13131+Q9UGI9). Nature of the assay: AMP-dependent Kinase enzyme assay. An in vitro enzyme assay that detects ADP turnover that is directly proportional to AMPK activity. This uses naive AMPK that is activated during the assay with MK-8722. Format: functional. The following applies: 30 µM.

In assay [4] the target is Sialic acid-binding Ig-like lectin 9 (Homo sapiens) (UniProt Q9Y336). Nature of the assay: Hs-Siglec9 ALPHAscreen SOP 20170721. The following applies: 10 µM. (Alpha assays give light when donor and acceptor beads are brought close together.)
Sequence of Sialic acid-binding Ig-like lectin 9 (Homo sapiens) (Q9Y336 whole entry): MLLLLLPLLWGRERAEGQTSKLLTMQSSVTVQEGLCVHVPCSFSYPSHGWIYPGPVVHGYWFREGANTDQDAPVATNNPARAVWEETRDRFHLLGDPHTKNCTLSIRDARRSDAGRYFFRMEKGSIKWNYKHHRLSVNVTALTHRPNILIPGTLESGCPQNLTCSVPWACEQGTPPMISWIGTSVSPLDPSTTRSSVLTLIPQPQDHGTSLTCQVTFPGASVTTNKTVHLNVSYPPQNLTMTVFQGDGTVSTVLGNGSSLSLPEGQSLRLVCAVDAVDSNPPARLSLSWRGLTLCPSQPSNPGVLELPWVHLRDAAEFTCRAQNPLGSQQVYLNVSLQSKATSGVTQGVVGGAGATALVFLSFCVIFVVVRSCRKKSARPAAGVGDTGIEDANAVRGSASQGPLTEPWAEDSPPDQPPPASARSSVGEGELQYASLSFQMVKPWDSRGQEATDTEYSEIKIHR
In assay [5] the test system is Trypanosoma cruzi. Put plainly: Trypanosoma cruzi phosphomannomutase and mannose-1-phosphate guanylyltransferase assay. It counts as functional. The following applies: 10 µM.
The target of assay [6] is T2, Arginase-2, mitochondrial (Homo sapiens) (UniProt P78540).
T2 sequence (whole entry): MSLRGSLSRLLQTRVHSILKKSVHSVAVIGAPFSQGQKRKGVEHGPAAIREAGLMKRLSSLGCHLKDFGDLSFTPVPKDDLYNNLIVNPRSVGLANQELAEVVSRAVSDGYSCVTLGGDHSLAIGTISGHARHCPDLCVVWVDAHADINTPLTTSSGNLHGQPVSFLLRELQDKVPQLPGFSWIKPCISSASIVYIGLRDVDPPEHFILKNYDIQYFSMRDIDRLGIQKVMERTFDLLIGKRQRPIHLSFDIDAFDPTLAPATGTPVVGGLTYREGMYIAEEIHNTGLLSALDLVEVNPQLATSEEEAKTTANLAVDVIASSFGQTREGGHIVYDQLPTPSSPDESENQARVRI
Nature of the assay: in vitro enzyme assay to detect the production of urea directly proportional to the activity of Arginase II. Further: in the data most compounds retested in dose-response had high values. Format: functional. The following applies: 33.3 µM.

Assay [7] addresses T3, Proteasome subunit beta (Trypanosoma cruzi) (UniProt O96673).
T3 sequence (whole entry): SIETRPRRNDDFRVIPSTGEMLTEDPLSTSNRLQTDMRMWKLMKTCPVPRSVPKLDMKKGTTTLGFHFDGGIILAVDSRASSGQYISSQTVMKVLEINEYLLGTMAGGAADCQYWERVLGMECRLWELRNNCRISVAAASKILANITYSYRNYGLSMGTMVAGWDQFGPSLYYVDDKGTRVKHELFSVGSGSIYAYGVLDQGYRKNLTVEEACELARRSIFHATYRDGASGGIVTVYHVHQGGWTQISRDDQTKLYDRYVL
Nature of the assay: Trypanosoma cruzi proteasome chymotrypsin-like activity (TcProtChymo) assay. Further: in the data most compounds retested in dose-response had high values. Format: functional. The following applies: 9.37 µM.

The species entered for assay [8] is Homo sapiens. Nature of the assay: To identify inhibition of the IFN signalling (Jak-Stat) pathway via expression of an eGFP reporter gene under the control of an IFN-stimulated response element (ISRE) containing MxA promoter. It counts as functional. The following applies: 30 µM. (In general: Reporter assays use an easily measured gene product as a stand-in for the process of interest.)

Assay [9] concerns the target T4, Tyrosyl-tRNA synthetase, putative (Trypanosoma cruzi (strain CL Brener)) (UniProt Q4DSP6).
T4 sequence (whole entry): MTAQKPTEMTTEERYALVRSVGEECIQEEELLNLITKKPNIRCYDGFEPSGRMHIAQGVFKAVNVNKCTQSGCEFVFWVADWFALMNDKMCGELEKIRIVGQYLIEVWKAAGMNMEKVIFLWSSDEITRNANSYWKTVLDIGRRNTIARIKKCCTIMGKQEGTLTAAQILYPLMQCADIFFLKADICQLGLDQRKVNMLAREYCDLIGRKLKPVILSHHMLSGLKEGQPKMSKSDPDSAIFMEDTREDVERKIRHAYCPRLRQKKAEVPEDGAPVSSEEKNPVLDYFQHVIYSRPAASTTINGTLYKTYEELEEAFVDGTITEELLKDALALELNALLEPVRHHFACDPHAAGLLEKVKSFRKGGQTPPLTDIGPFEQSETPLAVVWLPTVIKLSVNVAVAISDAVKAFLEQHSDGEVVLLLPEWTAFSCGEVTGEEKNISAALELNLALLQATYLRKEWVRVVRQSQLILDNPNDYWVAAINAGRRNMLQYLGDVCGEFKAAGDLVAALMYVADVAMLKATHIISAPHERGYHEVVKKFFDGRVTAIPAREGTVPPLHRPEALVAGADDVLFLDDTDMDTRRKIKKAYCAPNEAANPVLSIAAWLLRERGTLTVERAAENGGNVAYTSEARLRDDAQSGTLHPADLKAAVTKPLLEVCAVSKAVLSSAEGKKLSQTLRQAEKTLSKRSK
Nature of the assay: Trypanosoma cruzi tyrosyl tRNA synthetase (TcYRS) _High Tyrosine SOP. Further: in the data most compounds retested in dose-response had high values. The following applies: 30 µM. Format: functional.

Assay [10] addresses T4, Tyrosyl-tRNA synthetase, putative (Trypanosoma cruzi (strain CL Brener)). Put plainly: Trypanosoma cruzi tyrosyl tRNA synthetase (TcYRS) SOP. The following applies: 30 µM. Format: functional.
The target in assay [11] is Chromo domain-containing protein 1 (Saccharomyces cerevisiae (strain ATCC 204508 / S288c) (Baker's yeast)) (UniProt P32657). Nature of the assay: ScCHD-1 Enzyme Inhibition Assay. Further: in the data most compounds retested in dose-response had high values. The following applies: 30 µM. It counts as functional.
Sequence of Chromo domain-containing protein 1 (Saccharomyces cerevisiae (strain ATCC 204508 / S288c) (Baker's yeast)) (P32657 whole entry, the tested form may be a part): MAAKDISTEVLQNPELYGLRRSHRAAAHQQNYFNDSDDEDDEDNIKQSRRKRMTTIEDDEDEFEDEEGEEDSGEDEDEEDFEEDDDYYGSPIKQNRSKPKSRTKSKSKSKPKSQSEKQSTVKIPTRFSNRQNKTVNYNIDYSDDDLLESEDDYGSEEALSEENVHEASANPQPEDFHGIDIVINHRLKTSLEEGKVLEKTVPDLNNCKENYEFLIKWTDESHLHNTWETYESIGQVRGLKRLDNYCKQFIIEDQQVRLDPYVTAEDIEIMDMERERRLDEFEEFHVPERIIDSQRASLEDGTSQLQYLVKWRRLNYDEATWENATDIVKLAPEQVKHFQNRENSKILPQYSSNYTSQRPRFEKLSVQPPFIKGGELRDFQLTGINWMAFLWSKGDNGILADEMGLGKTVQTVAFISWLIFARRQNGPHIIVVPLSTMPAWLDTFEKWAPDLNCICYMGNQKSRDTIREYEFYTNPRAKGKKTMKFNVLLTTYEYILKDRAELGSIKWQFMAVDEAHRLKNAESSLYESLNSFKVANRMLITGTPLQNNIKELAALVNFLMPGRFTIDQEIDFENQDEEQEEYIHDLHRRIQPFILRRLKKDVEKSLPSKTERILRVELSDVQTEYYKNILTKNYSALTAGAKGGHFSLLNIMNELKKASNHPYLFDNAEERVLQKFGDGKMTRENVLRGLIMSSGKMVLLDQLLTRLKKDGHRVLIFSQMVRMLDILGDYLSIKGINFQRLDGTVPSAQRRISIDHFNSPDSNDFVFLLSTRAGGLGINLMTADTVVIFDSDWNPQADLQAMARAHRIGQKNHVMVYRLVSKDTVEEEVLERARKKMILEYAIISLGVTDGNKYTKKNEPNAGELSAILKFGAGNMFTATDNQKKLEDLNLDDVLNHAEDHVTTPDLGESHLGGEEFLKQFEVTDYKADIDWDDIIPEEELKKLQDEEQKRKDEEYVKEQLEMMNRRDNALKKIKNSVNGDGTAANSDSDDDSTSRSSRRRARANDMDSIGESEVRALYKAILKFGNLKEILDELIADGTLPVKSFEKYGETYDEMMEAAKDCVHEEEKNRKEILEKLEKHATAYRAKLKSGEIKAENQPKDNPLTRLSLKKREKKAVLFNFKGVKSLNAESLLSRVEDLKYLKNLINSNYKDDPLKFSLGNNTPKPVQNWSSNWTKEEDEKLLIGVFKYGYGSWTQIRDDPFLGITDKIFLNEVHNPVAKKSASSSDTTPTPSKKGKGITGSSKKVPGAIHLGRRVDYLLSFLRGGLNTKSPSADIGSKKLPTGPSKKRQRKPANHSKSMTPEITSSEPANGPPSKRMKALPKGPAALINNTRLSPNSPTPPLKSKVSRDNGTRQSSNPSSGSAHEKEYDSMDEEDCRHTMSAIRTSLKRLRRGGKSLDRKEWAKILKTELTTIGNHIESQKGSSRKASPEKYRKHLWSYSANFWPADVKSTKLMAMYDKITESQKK

Each structure is given as a SMILES string. For some of these results: Entries with a potency or affinity are not part of this list.

Sequence of Protein translocase subunit SecA (Escherichia coli (strain K12)) (P10408 whole entry): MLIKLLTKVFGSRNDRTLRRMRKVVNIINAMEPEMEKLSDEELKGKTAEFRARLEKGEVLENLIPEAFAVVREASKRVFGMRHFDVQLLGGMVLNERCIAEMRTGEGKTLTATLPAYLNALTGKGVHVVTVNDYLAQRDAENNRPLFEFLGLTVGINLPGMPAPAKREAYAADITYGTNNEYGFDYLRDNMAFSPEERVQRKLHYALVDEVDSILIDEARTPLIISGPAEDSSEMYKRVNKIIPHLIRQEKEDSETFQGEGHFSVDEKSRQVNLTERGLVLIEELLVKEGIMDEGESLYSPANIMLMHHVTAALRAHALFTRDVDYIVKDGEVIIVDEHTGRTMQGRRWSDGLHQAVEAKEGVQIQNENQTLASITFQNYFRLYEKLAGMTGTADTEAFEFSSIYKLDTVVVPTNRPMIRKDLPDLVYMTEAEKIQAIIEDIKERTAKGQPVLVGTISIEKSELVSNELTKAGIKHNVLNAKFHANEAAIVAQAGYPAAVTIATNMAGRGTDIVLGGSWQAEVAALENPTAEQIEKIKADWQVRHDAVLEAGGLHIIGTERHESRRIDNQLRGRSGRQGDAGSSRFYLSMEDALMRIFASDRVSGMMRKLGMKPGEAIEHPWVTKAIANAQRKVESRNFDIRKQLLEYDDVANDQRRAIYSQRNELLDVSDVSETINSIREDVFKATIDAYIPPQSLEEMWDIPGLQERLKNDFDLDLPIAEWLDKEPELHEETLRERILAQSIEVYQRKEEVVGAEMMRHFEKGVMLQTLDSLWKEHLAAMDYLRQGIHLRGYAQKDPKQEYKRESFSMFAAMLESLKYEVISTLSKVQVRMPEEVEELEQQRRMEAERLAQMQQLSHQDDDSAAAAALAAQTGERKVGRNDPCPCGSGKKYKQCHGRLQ

For the compound `CC(=O)N1CCC(c2cncc(Oc3ccccc3)n2)CC1`, the Percent Effect in [1] was -10%; in [2], 0%; in assay [3] it was 9.22%; in assay [4], -2.36%; in assay [5], -4.33%; in assay [6] it was -1.17%. For the same compound, the Percent Effect was 8.19% in assay [7]; 14% in assay [8]; -1.06% in assay [9]; 3.85% in [10]; -3.75% in [11].

Turning to `COc1cccc(CN(C)Cc2ccc(C#N)cc2)c1OC`, the Percent Effect was -2.85% in assay [1]; -5.41% in [2]; 2.32% in assay [3]; -6% in assay [4]; 0.586% in assay [5]; -1.67% in assay [6]. Further, the Percent Effect is 7.86% in assay [7]; -3.25% in assay [8]; 4.95% in [9]; -3.66% in assay [10]; -5.17% in assay [11].

With `Cc1nc(C)n(CC2CN(Cc3cccc4c3OCCO4)CCO2)n1` (stereo unspecified), the Percent Effect is -6.14% in assay [1]; 18.4% in assay [2]; -1.72% in [3]; 0.869% in assay [4]; 3.46% in assay [5]; 1.08% in assay [6]. Besides, the Percent Effect in assay [7] is 1.78%; in [8], 2.86%; in [9] it was 11.3%; in assay [10], 28.4%; in assay [11] it was -8.32%.

Take `Cc1cccc(-c2ccc3nc(C4CCN(CC5CC5)CC4)nn3c2)c1`: the Percent Effect in assay [1] was -0.334%; in assay [2] it was 5.48%; in assay [3], -2.67%; in assay [4] it was 13.9%; in [5], 3.77%; in assay [6], -0.399%. For the same compound, the Percent Effect in [7] is 10.2%; in assay [8], 8.44%; in assay [9], 3.12%; in [10] it was 8.64%; in assay [11] it was -2.92%.

As to `CCc1nc(C2CCCN2C(=O)CCc2ccc3c(c2)OCO3)no1` (stereo unspecified), the Percent Effect is -3.47% in [1]; -5.41% in assay [2]; 2.98% in assay [3]; 5.83% in [4]; 3.62% in [5]; -3.14% in assay [6]. For the same compound, the Percent Effect in assay [7] is -6.46%; in assay [8], 10.2%; in assay [9], 1.98%; in assay [10], 1.22%; in assay [11] it was 10.8%.

With `Cc1nn(C)c(C)c1NC(=O)CCn1ncc2c(C)cccc21`, the Percent Effect in assay [1] is -5.82%; in assay [2], 7.79%; in assay [3] it was 1.49%; in [4] it was 9.37%; in assay [5], 2.85%; in assay [6], 9.65%. Moreover, the Percent Effect is 13.3% in assay [7]; 5.45% in [8]; 6.45% in [9]; 13.6% in assay [10]; 41.5% in [11].

As for `Cc1ccc(CNCCOc2ccc(S(C)(=O)=O)cc2)cc1`, the Percent Effect was -7.67% in assay [1]; -5.48% in assay [2]; 4.35% in assay [3]; -1.11% in assay [4]; -2.18% in [5]; -0.798% in [6]. For the same compound, the Percent Effect in [7] is -3.68%; in [8], 9.56%; in [9], 4.17%; in assay [10] it was -1.24%; in assay [11] it was 3.43%.

As for `CCOc1ccccc1CSc1nnc(CC2CCS(=O)(=O)C2)n1C` (stereo unspecified), the Percent Effect in [1] is -2.9%; in assay [2], 2.7%; in assay [3], -1.67%; in [4], 1.02%; in assay [5], -3.42%; in assay [6], 1.74%. For the same compound, the Percent Effect in assay [7] was 9.19%; in assay [8] it was 5.04%; in assay [9], 3.23%; in assay [10] it was 11.1%; in [11], -8.57%.

Regarding `CCS(=O)(=O)N1CC[C@H](OC)[C@@H]1Cc1ccncc1`, the Percent Effect in assay [1] is -2.5%; in [2] it was 13.5%; in assay [3], -1.61%; in assay [4], -11.3%; in assay [5], -4.59%; in assay [6], -9.87%. The Percent Effect was 15.3% in assay [7]; 7.61% in assay [8]; 0% in assay [9]; 7.69% in [10]; -5.24% in [11].

On to `Cc1ccc(NC2CCN(C(=O)c3ccc(Cl)o3)CC2)nn1`, for which the Percent Effect in [1] is -6.79%; in assay [2], 0%; in [3], 5.42%; in assay [4], -2.43%; in assay [5], -6.01%; in assay [6] it was 1.15%. Also, the Percent Effect is 17.4% in [7]; 24.5% in [8]; 0.49% in assay [9]; -7.32% in assay [10]; 4.23% in assay [11].

Regarding `CNC(=O)[C@H]1C[C@@H]2CN(C(=O)Nc3ccc(F)cc3)C[C@H]1O2`, the Percent Effect is -1.87% in assay [1]; 13% in assay [2]; 7.85% in assay [3]; 4.28% in [4]; 1.28% in assay [5]; 9.68% in assay [6]. Further, the Percent Effect in [7] was 9.05%; in assay [8], 18.3%; in assay [9] it was 7.41%; in assay [10], 16.7%; in [11], -7.08%.
